The campaign covered roughly 3,200 compounds. About 110 (3.4%) showed an effect of 50% or more. The sample as a whole holds a higher share of strong results than the screen did.
What follows are compounds tested on T1, V. cholerae SAD30. Conditions: relative growth, OD600, LB; 25 µM; inhibitor.
T1 construct: SAD30
Parameters: species or system S. aureus MSSA476 (TSB) or V. cholerae SAD30 (LB); 384-well bacterial growth screen at 25 uM, OD600 relative to DMSO control
`Cc1c(Cl)cccc1NC(=O)C(C)Cl` (stereo not drawn) [6-I10, 2-chloro-N-(3-chloro-2-methylphenyl)propanamide] was tested, and the “% of control remaining” value was 83.2686%.
With `Cc1cc(C(=O)CCl)c(C)n1Cc1ccc(F)cc1` [10-N17, 2-chloro-1-{1-[(4-fluorophenyl)methyl]-2,5-dimethyl-1H-pyrrol-3-yl}ethan-1-one] the “% of control remaining” value was 95.5387%.
With `CCOc1ccc(C(=O)C(C)Cl)cc1` (stereo not drawn) [10-G06, 2-chloro-1-(4-ethoxyphenyl)propan-1-one] the “% of control remaining” value was 103.331%.
`O=C(CCl)Nc1ccc(F)c(F)c1F` [4-M05, 2-chloro-N-(2,3,4-trifluorophenyl)acetamide] was tested, and the “% of control remaining” value was 104.033%.
With `Cl.O=C(CCl)c1ccncc1` [10-M09, 2-chloro-1-(pyridin-4-yl)ethan-1-one hydrochloride] the “% of control remaining” value was -0.1559%.
With `COc1ccc(C2=NN(C(=O)CCl)C(c3ccco3)C2)cc1` (stereo not drawn) [4-N19, 2-chloro-1-[5-(furan-2-yl)-3-(4-methoxyphenyl)-4,5-dihydro-1H-pyrazol-1-yl]ethan-1-one] the “% of control remaining” value was 106.103%.
For `C=CC(=O)N1CCC(c2nc(C3CC3)no2)C1` (stereo not drawn) [2-E09, 1-[3-(3-cyclopropyl-1,2,4-oxadiazol-5-yl)pyrrolidin-1-yl]prop-2-en-1-one], the “% of control remaining” value was 93.9014%.
For `CN(CC(=O)Nc1cccc(Cl)c1)C(=O)CCl` [5-F18, 2-chloro-N-{[(3-chlorophenyl)carbamoyl]methyl}-N-methylacetamide], the “% of control remaining” value was 84.0601%.
With `COc1ccc(CCNC(=O)CCl)cc1` [5-H12, 2-chloro-N-[2-(4-methoxyphenyl)ethyl]acetamide] the “% of control remaining” value was 68.593%.
For `C=CC(=O)N1CCC(F)CC1` [1-D14, 1-(4-fluoropiperidin-1-yl)prop-2-en-1-one], the “% of control remaining” value was 79.2444%.
`C=CC(=O)Nc1ccccc1Sc1nncs1` [1-G04, N-[2-(1,3,4-thiadiazol-2-ylsulfanyl)phenyl]prop-2-enamide] was tested, and the “% of control remaining” value was 100.149%.
In the case of `CC(C#N)Oc1ccc(C=C(C#N)C(=O)Nc2ccccc2Cl)cc1` (stereo not drawn) [9-E05, N-(2-chlorophenyl)-2-cyano-3-[4-(1-cyanoethoxy)phenyl]prop-2-enamide], the “% of control remaining” value was 89.259%.
`CCCn1c(C)cc(C=C(C#N)C(=O)N2CCC2)c1C` [8-L08, 2-(azetidine-1-carbonyl)-3-(2,5-dimethyl-1-propyl-1H-pyrrol-3-yl)prop-2-enenitrile] was tested, and the “% of control remaining” value was 60.707%.
In the case of `O=C(CCl)c1ccoc1` [10-O09, 2-chloro-1-(furan-3-yl)ethan-1-one], the “% of control remaining” value was 123.281%.
In the case of `C=CC(=O)Nc1cnn(C2CCCC2)c1` [3-O21, N-(1-cyclopentyl-1H-pyrazol-4-yl)prop-2-enamide], the “% of control remaining” value was 106.734%.
`COc1cccc(NC(=O)C(C)Cl)c1` (stereo not drawn) [6-I03, 2-chloro-N-(3-methoxyphenyl)propanamide] was tested, and the “% of control remaining” value was 100.863%.
In the case of `O=C1CCCc2cc(C(=O)CCl)ccc2N1` [10-M20, 7-(2-chloroacetyl)-2,3,4,5-tetrahydro-1H-1-benzazepin-2-one], the “% of control remaining” value was 94.6035%.
In the case of `O=C(CCl)NC(c1ccccc1)C1CCCC1` (stereo not drawn) [6-O18, 2-chloro-N-[cyclopentyl(phenyl)methyl]acetamide], the “% of control remaining” value was 92.0656%.
With `Cc1cc(C(=O)CCl)c(C)s1` [10-K16, 2-chloro-1-(2,5-dimethylthiophen-3-yl)ethan-1-one] the “% of control remaining” value was 28.6772%.
For `O=C(CCl)NCCCC1CCCCC1` [6-O05, 2-chloro-N-(3-cyclohexylpropyl)acetamide], the “% of control remaining” value was 100.256%.
For `CN(CCOc1ccc(Cl)cc1)C(=O)CCl` [5-D16, 2-chloro-N-[2-(4-chlorophenoxy)ethyl]-N-methylacetamide], the “% of control remaining” value was 80.0252%.
For `O=C(CCl)NCCSc1ccccc1` [4-G21, 2-chloro-N-[2-(phenylsulfanyl)ethyl]acetamide], the “% of control remaining” value was 113.522%.
With `CC(Cl)C(=O)Nc1ccc(Cc2nnc3ncccn23)cc1` (stereo not drawn) [7-O22, 2-chloro-N-[4-({[1,2,4]triazolo[4,3-a]pyrimidin-3-yl}methyl)phenyl]propanamide] the “% of control remaining” value was 91.0623%.
For `CSc1ccc(C(=O)CCl)cc1` [10-E07, 2-chloro-1-[4-(methylsulfanyl)phenyl]ethan-1-one], the “% of control remaining” value was 0%.
With `O=C(CCl)Nc1ccc(Oc2ccccc2)cc1` [4-J09, 2-chloro-N-(4-phenoxyphenyl)acetamide] the “% of control remaining” value was 97.6493%.
In the case of `CCc1ccc(NC(=O)C(C#N)=Cc2cccnc2)cc1` [8-G04, 2-cyano-N-(4-ethylphenyl)-3-(pyridin-3-yl)prop-2-enamide], the “% of control remaining” value was 83.8205%.
For `COc1ccc(CCN2C(=O)C=CC2=O)cc1OC` [10-H07, 1-[2-(3,4-dimethoxyphenyl)ethyl]-2,5-dihydro-1H-pyrrole-2,5-dione], the “% of control remaining” value was 98.344%.
`CC(=O)N(C)Cc1ccc(C(=O)CCl)cc1` [10-H04, N-{[4-(2-chloroacetyl)phenyl]methyl}-N-methylacetamide] was tested, and the “% of control remaining” value was 100.682%.
In the case of `Cc1cc(-n2c(C)cc(C(=O)CCl)c2C)no1` [10-C18, 2-chloro-1-[2,5-dimethyl-1-(5-methyl-1,2-oxazol-3-yl)-1H-pyrrol-3-yl]ethan-1-one], the “% of control remaining” value was 106.137%.
For `Cn1ncc(C(=O)CCl)n1` [10-J10, 2-chloro-1-(2-methyl-2H-1,2,3-triazol-4-yl)ethan-1-one], the “% of control remaining” value was 112.838%.
`CCOc1ccc(C(=O)CCl)cc1` [10-F12, 2-chloro-1-(4-ethoxyphenyl)ethan-1-one] was tested, and the “% of control remaining” value was 15.1179%.
`O=C(CCl)c1cscn1` [10-L08, 2-chloro-1-(1,3-thiazol-4-yl)ethan-1-one] was tested, and the “% of control remaining” value was 0%.
`O=C(CCl)Cc1ccc(C(F)(F)F)cc1` [10-C19, 1-chloro-3-[4-(trifluoromethyl)phenyl]propan-2-one] was tested, and the “% of control remaining” value was 79.6415%.
For `Cl.O=C(CCl)c1ccncc1F` [10-I09, 2-chloro-1-(3-fluoropyridin-4-yl)ethan-1-one hydrochloride], the “% of control remaining” value was 0%.
`CCOc1ccc(N2C(=O)C=CC2=O)cc1` [10-A14, 1-(4-ethoxyphenyl)-2,5-dihydro-1H-pyrrole-2,5-dione] was tested, and the “% of control remaining” value was 23.3781%.
With `CCOc1ccc(-n2c(C)cc(C(=O)CCl)c2C)cc1` [10-K08, 2-chloro-1-[1-(4-ethoxyphenyl)-2,5-dimethyl-1H-pyrrol-3-yl]ethan-1-one] the “% of control remaining” value was 98.9675%.
In the case of `O=C(CCl)NCCC1=CCCCC1` [4-H05, 2-chloro-N-[2-(cyclohex-1-en-1-yl)ethyl]acetamide], the “% of control remaining” value was 111.451%.
In the case of `CC(C)c1ccc(CCNC(=O)CCl)cc1` [6-I16, 2-chloro-N-{2-[4-(propan-2-yl)phenyl]ethyl}acetamide], the “% of control remaining” value was 91.9139%.
`Cc1cccc(Cl)c1CCCNC(=O)CCl` [7-F04, 2-chloro-N-[3-(2-chloro-6-methylphenyl)propyl]acetamide] was tested, and the “% of control remaining” value was 91.9874%.
With `C=CC(=O)NCc1cn([C@@H]2COC[C@H]2OC)nn1` [1-J17, N-({1-[(3R,4S)-4-methoxyoxolan-3-yl]-1H-1,2,3-triazol-4-yl}methyl)prop-2-enamide] the “% of control remaining” value was 85.0523%.
`N#CC(=Cc1cccc(Cl)c1Cl)C(=O)NCCc1ccccc1` [8-J06, 2-cyano-3-(2,3-dichlorophenyl)-N-(2-phenylethyl)prop-2-enamide] was tested, and the “% of control remaining” value was 78.9259%.
With `Cc1cc(=O)[nH]c(-c2cccc(NC(=O)C(C#N)=Cc3ccco3)c2)n1` [8-B10, 2-cyano-3-(furan-2-yl)-N-[3-(4-methyl-6-oxo-1,6-dihydropyrimidin-2-yl)phenyl]prop-2-enamide] the “% of control remaining” value was 79.4697%.
`c1nc(N2CCSSCC2)c2c3c(sc2n1)CCCC3` [10-M22, 3-(1,2,5-dithiazepan-5-yl)-8-thia-4,6-diazatricyclo[7.4.0.0,2,7]trideca-1(9),2,4,6-tetraene] was tested, and the “% of control remaining” value was 79.3298%.
For `O=C(CCl)NCC(F)(F)c1cccnc1` [6-C21, 2-chloro-N-[2,2-difluoro-2-(pyridin-3-yl)ethyl]acetamide], the “% of control remaining” value was 97.8292%.
In the case of `C=CC(=O)NC(c1ccc(C)cc1)C(C)S(C)(=O)=O` (stereo not drawn) [2-A10, N-[2-methanesulfonyl-1-(4-methylphenyl)propyl]prop-2-enamide], the “% of control remaining” value was 94.3646%.
With `CC(c1ccccc1F)N1CCCC(NC(=O)CCl)C1=O` (stereo not drawn) [5-I10, 2-chloro-N-{1-[1-(2-fluorophenyl)ethyl]-2-oxopiperidin-3-yl}acetamide] the “% of control remaining” value was 94.4836%.
For `C=CC(=O)NCc1ccno1` [1-O07, N-[(1,2-oxazol-5-yl)methyl]prop-2-enamide], the “% of control remaining” value was 86.846%.
For `Cc1ccc(NC(=O)CCl)cc1[N+](=O)[O-]` [4-M13, 2-chloro-N-(4-methyl-3-nitrophenyl)acetamide], the “% of control remaining” value was 93.6813%.
